Assay outcomes deposited in PubChem by several laboratories.
In the library only some 5.3% were active in any assay of this set; here they are far more common.
MT1-MMP txn act – MT1-MMP promoter reporter activation – cell-based, luciferase luminescence, primary screen; HT1080 MT1-MMP promoter luciferase reporter, overnight; active compounds read high; 86,000 tested, 0.16% active; activation factor at 10 µM;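 active = activation factor of at least 2 for MT1-MMP transcription at 10 µM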
PostGolgi yeast – phenotypic screen on post-Golgi transport, primary screen; post-Golgi transport phenotypic cell assay; inhibition, % at 10 µM; 98,000 tested, 0.9% active;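 also: yeast cells grown in 1536-well plates; yeast grown about 18 h at 30C before absorbance read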
PostGolgi ctrl – growth inhibition of yeast control strain, primary screen, counter-screen for post-Golgi transport modulator project | inhibition, % at 10 µM | 98,000 tested, 5% active | efflux-deficient yeast background strain, growth absorbance A615, 16 h
Measles CPE – compounds protecting cells from measles virus cytopathic effect, primary screen, measles RdRp inhibitor project, single point, MLSMR library, absorbance. Measles virus-infected cells, CPE protection. protection (pct of control), % at 4 µM. 140,000 tested, 1.5% active. AID 841, 2007; in the data active = protection mostly above about 24%, no sharp cut-off; inactive = mostly below about 26%
Numbers stand for hits; - = inactive; . = not tested or not shown. Rule as the data show it, unless noted: active = inhibition above about 30%; inactive = the rest.

SMILES	MT1-MMP txn act	PostGolgi yeast	PostGolgi ctrl	Measles CPE
CC(C)(C)NC(=O)C(c1ccco1)N(C(=O)Cn1nnc(-c2ccc(F)cc2)n1)c1ccccc1F (configuration not stated)	-	76	79	-
O=C(NC1CCCc2ccccc21)c1ccccc1 (configuration not stated)	.	.	.	-
COc1ccc(NC(=O)CCCc2c[nH]c3ccccc23)cc1OC	.	.	.	-
COc1cc(CNCCc2c[nH]c3ccccc23)ccc1OCc1ccc(F)cc1	.	-	41	-
COc1ccccc1N1CCN(C(=O)C2c3ccccc3Oc3ccccc32)CC1	-	-	42	-
Cc1[nH]nc(-c2ccc(O)cc2O)c1Oc1ccccc1	-	-	-	-
CC(C)N(Cc1nc(-c2ccccc2)no1)C(=O)CN(C)S(=O)(=O)c1ccccc1	-	-	34	-
O=C(NCC1CCCO1)c1ccc(COc2ccc(F)cc2)o1 (configuration not stated)	-	-	-	31.7
COCCNC(=O)C1(C)C=CC2(CCCCC2)N1C(=O)c1ccccc1 (configuration not stated)	-	.	.	22
C=CCOc1ccc(/C=N/NC(=O)C(C)Sc2ccccn2)cc1OC (configuration not stated)	.	.	.	-
Cc1ccc(C)c(NS(=O)(=O)c2cc(C(=O)N3CCc4ccccc4C3)ccc2Cl)c1	.	104	71	-
O=S(=O)(Cc1ccccc1)N1CCCC(c2nc(-c3ccc(F)cc3)no2)C1 (configuration not stated)	-	-	33	-
Cc1[nH]c2ccccc2c1C(=O)COC(=O)c1c(-c2c(F)cccc2Cl)noc1C	.	.	.	-
CCOc1cc(S(=O)(=O)N2CCCCCC2)ccc1F	-	-	-	-
O=C(NCCN1CCOCC1)c1cc(Cl)ccc1[N+](=O)[O-]	.	.	.	32
CS(=O)(=O)NCC(c1ccco1)N1CCN(c2ccc(F)cc2)CC1 (configuration not stated)	.	.	.	63
COc1ccc(C2CCCN2C(=O)c2cccs2)cc1 (configuration not stated)	-	-	-	-
O=C(Nc1cc(SCCO)cc([N+](=O)[O-])c1)c1ccc(Br)o1	.	.	.	-
c1ccc(SCCOCCn2cncn2)cc1	-	-	-	-
O=C(CSc1ncc(C(F)(F)F)cc1Cl)N1CCN(S(=O)(=O)c2ccc(Cl)cc2)CC1	.	-	-	-
Cc1ccc(C)c(NS(=O)(=O)c2cc(C(=O)NCCSC3CCCCC3)ccc2C)c1	.	-	41	-
CC(C)(C)NC(=O)NC(=O)COC(=O)c1ccc(OC(F)(F)F)cc1	.	.	.	-
Cc1nc(NS(=O)(=O)c2ccccc2C)c2c3c(sc2n1)CCC3	-	-	46.8	-
Cc1onc(-c2ccccc2Cl)c1C(=O)N1CCc2ccccc21	-	-	34	-
CC(C)[C@@H]1NC(=O)c2cc([N+](=O)[O-])cc(F)c2NCCC[C@@H](C(N)=O)NC(=O)[C@H](CO)NC1=O	.	.	.	-
SMILES	MT1-MMP txn act	PostGolgi yeast	PostGolgi ctrl	Measles CPE
N#CCSCC(=O)Nc1ccccc1	.	-	-	-
COc1ccc(-c2oc(NC(=O)CSc3ncn[nH]3)c(C#N)c2-c2ccc(OC)cc2)cc1	-	-	-	-
COc1cc(/C=N\NC(=O)CNC(=O)C2COc3ccccc3O2)ccc1O (configuration not stated)	.	.	.	29.7
CC(C)(C)c1nn2cnnc2n(/N=C/c2ccc(O)cc2)c1=O	.	.	.	-
Cc1ccc(-c2ccc(/C=N/c3ncn[nH]3)o2)cc1Cl	-	-	34	-
O=C(O)/C=C/C(=O)Nc1ccc(SC(F)(F)F)cc1	.	.	.	-
Cn1c(-c2c(N)n(C3CCCC3)c3nc4ccccc4nc23)nc2ccccc21	-	-	100	-
Cc1nnn(C23CC4CC(CC(CC(=O)Nc5ccc(C)c(C)c5)(C4)C2)C3)n1	.	.	.	-
N#Cc1c(NCCN)nc(-c2ccccc2)c2c1CCCC2	-	-	-	-
O=C1CC(c2cccs2)CC2=C1C(c1ccccc1)n1ncnc1N2 (configuration not stated)	-	-	-	-
CCCCCCCCCC(=O)N/N=C/c1ccc(C)s1	.	-	33	-
O=C1CCCC(=NCc2ccco2)C1	-	-	-	36
S=c1[nH]nc(-c2ccncc2)n1/N=C/c1ccccc1	.	.	.	-
CCCn1c(SCC(N)=O)nc2c(c1=O)C1(CCCC1)Cc1ccccc1-2	-	-	44	-
CC(=O)N1CCN(C2c3cccc4cccc(c34)C2NS(=O)(=O)c2ccccc2)CC1 (configuration not stated)	-	-	-	-
COC(=O)c1cc(=O)n(Cc2cccs2)c(=NCc2cccs2)s1	-	-	31	-
